The panel holds about 83,000 compounds, 20% with a hit somewhere; the sample as a whole holds those more often.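 48-hour exposure, single concentration, 96-well plates; percent growth endpoint where 0 means no net growth. Active: below 10.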 Unmarked numbers belong to inactive results. Calls of active or inactive are those of the source.
Columns and labels:
Experiment in all cases: NCI-60 one-dose screen, 48 h (100 = growth as untreated, 0 = no growth, -100 = all killed)
Conditions in all cases: 10 µM unless noted
[1] = system: T-47D breast
[2] = system: BT-549 breast
[3] = system: MDA-MB-435 melanoma
[4] = system: SW-620 colon
[5] = system: MCF7 breast
[6] = system: HCT-116 colon
[7] = system: HCC-2998 colon
[8] = system: KM12 colon

Compound | growth [1] | growth [2] | growth [3] | growth [4] | growth [5] | growth [6] | growth [7] | growth [8]
Cn1c2c(cc(S(=O)(=O)c3ccccc3)c1=O)CCc1c-2cnn1-c1ccc(Cl)cc1 | -24.2% (active) | -13.8% (active) | 16.2% | 56.7% | -27.7% (active) | 53% | 74.3% | 92.2%
O=c1[nH]c(=S)[nH]c(O)c1/C=C1\C=Nc2ccccc21 | 98.4% | 76.9% | 47.3% | 36.2% | 62.2% | 39.5% | 99.6% | 47.7%
COC(=O)c1cc(=O)nc(N/N=C/c2ccccc2O)s1 | 73.1% | 94.7% | 100% | 106% | 5.18% (active) | 58.7% | 89.1% | 95.3%
CCCOC(=O)c1c(C)n(C)c2scc[n+]12 | 92.8% | 80.5% | 90.9% | 77.8% | 96.7% | 70.3% | 184% | 74%
CCCCCCNC(=O)Oc1ccc(/C(=C(/C)Cc2ccc(OC)cc2)c2ccc(OCCN(C)C)cc2)cc1 | 25.8% | 88.1% | 67.8% | 35.4% | 20.4% | 26.7% | 52.4% | 56.3%
Cc1c(Cc2ccccc2)c(=O)oc2c(C)c(OCC(=O)n3nc(C#N)cc3N)ccc12 | 81.9% | 90.3% | 102% | 101% | 89.7% | 95.3% | 104% | 98.7%
CC1CCCCC[N+]12CCCC2 (centres undefined) | 107% | 107% | 100% | 107% | 97.2% | 109% | 117% | 106%
CC(C)(C)c1cc(C[P+](c2ccc(Cl)cc2)(c2ccc(Cl)cc2)c2ccc(Cl)cc2)cc(C(C)(C)C)c1O | 56.1% | 102% | 84.7% | 79.6% | 65.1% | 40.7% | 107% | 88.9%
CC(C)(C)C(=O)OCOP(=O)(OCOC(=O)C(C)(C)C)C1CC(O)N(O)C1=O (centres undefined) | 36% | -8.94% (active) | 68.5% | 39.1% | 15.3% | 20.9% | 38.1% | 33.3%
COc1cc(OC)c(/C=C/c2ccc3ccccc3[n+]2C)c(OC)c1 | 9.72% (active) | -0.0814% (active) | -30.6% (active) | 13.5% | 3.94% (active) | 2.2% (active) | 13.4% | -49.2% (active)
C[C@@H](c1ccc2c(c1)[nH]c1ccc(Cl)cc12)c1nc2ccc(Cl)cc2[nH]1 | 19.1% | 68.2% | 106% | 98.7% | 13.8% | 79.7% | 92% | 81.9%
CCOC(=O)c1csc(-c2ccc(COC(=O)c3ccccc3)o2)n1 | 102% | 116% | 101% | 112% | 92.9% | 99.8% | 105% | 112%
O=C(/C=C\c1ccccc1Cl)c1ccccc1 | 91.6% | 92% | 90.5% | 82.5% | 46.8% | 53.9% | 94.6% | 66%
NNC(=O)CNc1ccc2ccccc2c1 | 108% | 93.4% | 111% | 99.8% | 102% | 107% | 140% | 97.2%
Cc1ccc(CC(=O)O)c(C)c1 | 97.1% | 119% | 108% | 102% | 95.7% | 107% | 89.8% | 105%
CC(O)CN(CCO)CCN(CCO)CC(C)O (centres undefined) | 100% | 105% | 106% | 105% | 94.5% | 104% | 109% | 108%
CC(=N\N=C(N)N)/C(=N/N=C(N)N)c1ccccc1 | 60.8% | 88% | 103% | 86.3% | 18.9% | 80.4% | 73.8% | 70.4%
CCCCCCCCCC[N+](C)(C)C | 27.3% | 46.7% | 32.6% | 19% | 31.1% | 21.8% | 22% | -51.2% (active)
O=C(CBr)OCc1ccc([N+](=O)[O-])o1 | 95.2% | 118% | 107% | 83.2% | 98.4% | 106% | 95.2% | 105%
COc1cc(NC(C)CCCN)c2nccc(C)c2c1OC (centres undefined) | 66.7% | 98.2% | 106% | 83.5% | 10.2% | 93.1% | 96.7% | 101%
COc1cc(C(=O)Nc2ccc(N(C)C)cc2)cc(OC)c1OC | 91.1% | 96.7% | 1.26% (active) | 85.9% | 77.8% | 89% | 92.1% | 81%
COc1nc(OC)nc(-c2cc(C(=O)c3ccc(Br)cc3)n3cc(C)cc(C)c23)n1 | 37.9% | 42.7% | 94.9% | 89.7% | 70.5% | 36.5% | 86.2% | 94.2%
CC(=O)Oc1cc2ccccc2cc1C(C)C | 101% | 112% | 102% | 99.7% | 98% | 97.1% | 99.2% | 118%
O=C(O)c1occ(Cl)c1Cl | 103% | 130% | 98.5% | 104% | 111% | 116% | 104% | 110%
COc1cc2c(cc1OC)C(Cc1cc(OC)c(OC)cc1[N+](=O)[O-])=NCC2 | 78.5% | 56.6% | 90.9% | 82% | 94% | 62.2% | 89.5% | 88%
Oc1ccc(Br)cc1/C=N/NC(=S)NC12CC3CC(CC(C3)C1)C2 | -4.11% (active) | 64.3% | 18.6% | -24.8% (active) | -17.4% (active) | 8.08% (active) | -8.19% (active) | -24.6% (active)
COc1ccc(C2=C/C(=C\c3ccc(Cl)cc3)C(=O)NN2C(=S)NN)cc1 | 76.6% | 101% | 109% | 99.4% | 75.3% | 94.9% | 109% | 100%
COCC(=O)NNc1[nH]c(-c2ccc(OC)cc2)cc1C#N | 106% | 113% | 102% | 114% | 108% | – | 133% | 104%
COc1ccc2c(c1)/C(=C/c1c(-c3cc(OC)c(OC)c(OC)c3)nc3sccn13)C(=O)N2 | 86.6% | 98.9% | 100% | 99.9% | – | – | 106% | 84%

— PubChem BioAssay (NCI)
